Assay results reported in PubChem BioAssay AID720554 (ICCB-Longwood Screening Facility, Harvard Medical School, 2013).
The campaign covered roughly 12,000 compounds. About 45 (0.4%) were called active. Cut-off read from the data, not from the text of the source: active = inhibition mostly above about 83% (no sharp cut-off); inactive = mostly below about 52%. This excerpt belongs to a sample that is enriched for actives.

Tests used:
[1] = BmaI1 acyl-homoserine lactone synthase inhibition – biochemical, fluorescence intensity, with counterscreen (AID 720554); settings: BmaI1 enzyme assay, measured here: counterscreen fluorescence % control, concentration not given here
[2] = tested on: acyl-homoserine lactone synthase BmaI1 (Burkholderia mallei ATCC 23344); assay: as above; settings: BmaI1 enzyme assay, stronger effect = higher value, concentration not given here

Row | SMILES | inhibition [1] | inhibition [2]
1 | CCCCN1C(=O)CC(C(=O)O)C1c1ccc(OC)cc1 (stereo not given) | 3% | -3.5% (inactive)
2 | Cc1nc(N2CCCCC2)sc1C1Sc2ccccc2NC1=O (stereo not given) | -5% | -2.5% (inactive)
3 | FC(F)n1c(=S)[nH]c2ccccc21 | 0.5% | 13.5% (inactive)
4 | Cc1ccc(Cn2c(=S)[nH]c3ccccc32)cc1 | 3% | 97% (active)
5 | CN(C)S(=O)(=O)c1cccc(COC(=O)c2cn(-c3ccccc3)nc2-c2cccs2)c1 | -2.5% | 8.5% (inactive)
6 | O=S(=O)(c1ccc(N=C=S)cc1)N1CCOCC1 | -3% | 13% (inactive)
7 | O=C(O)c1sc2sccc2c1Cl | -1.5% | 8.5% (inactive)
8 | Cc1ccc(C(=O)OCC(=O)Nc2ccc(N(C)C)cc2)c(C)c1 | -7.5% | 24.5% (inactive)
9 | Cc1cc(C(=O)OCC(=O)c2ccc(NC(=O)CC(C)C)cc2)no1 | 14.5% | 13.5% (inactive)
10 | Cn1cccc1C(=O)Nc1ccc2c(c1)nc1n2CCCCC1 | 27% | 18% (inactive)
11 | COc1ccccc1C(=O)CSc1cccc[n+]1[O-] | 10% | 57% (inactive)
12 | COc1ccccc1NC1CC(=O)N(c2cccc(Cl)c2)C1=O (stereo not given) | 10.5% | 17.5% (inactive)
13 | O=C(COc1ncnc2ccc(Br)cc12)N1CCCCC1 | 4.5% | 4.5% (inactive)
14 | CNC(C)c1ccccc1 (stereo not given) | -4.5% | -1.5% (inactive)
15 | CCN(CC)C(=S)SSC(=S)N(CC)CC | -13.5% | 96% (active)
16 | CC(Sc1ccccc1F)C(=O)Nc1ccc(S(N)(=O)=O)cc1 (stereo not given) | 1% | 9.5% (inactive)
17 | CCn1c(-c2ccccc2)c(C(=O)CN2CCN(C)CC2)c2ccccc21 | 2.5% | 38% (inactive)
18 | CN(C)S(=O)(=O)c1cccc(-c2nnc3n2N=C(c2cccs2)CS3)c1 | -1% | 87.5% (active)
19 | Oc1c(C(c2cccnc2)N2CCOCC2)ccc2cccnc12 (stereo not given) | 28.5% | 105% (active)
20 | c1ccc(NNC2=NCCCCC2)nc1 | 4.5% | 85% (active)

Row | SMILES | inhibition [1] | inhibition [2]
21 | O=C1CCc2ccccc2N1 | -5% | -11% (inactive)
22 | CCC(=O)Nc1ccc(C(=O)CN2C(=O)NC3(CCCc4ccccc43)C2=O)cc1 (stereo not given) | 16% | 14.5% (inactive)
23 | N#Cc1c(N)sn(-c2ccccc2)c1=S | 11.5% | 102% (active)
24 | Cc1sc2ncnc(N)c2c1C | 9.5% | 89.5% (active)
25 | Cc1ccccc1N1C(=O)Cc2ccccc2C1=O | 2% | 16.5% (inactive)
26 | NCCCOC1CCCCC1 | 11% | 16.5% (inactive)
27 | COc1ccccc1C(=O)NC(=O)CSc1cccc[n+]1[O-] | 10% | 16.5% (inactive)
28 | O=C(OCC(=O)N1CCC(Cc2ccccc2)CC1)c1ccc(O)cc1 | -7.5% | 2.5% (inactive)
29 | CC1=C/C(=N\NC(=O)COc2ccc(C#N)cc2)CC(C)(C)C1 | 2% | 9% (inactive)
30 | CCOC(=O)C1CCN(C(C)C(=O)Nc2ccc(C(C)C)cc2)CC1 (stereo not given) | 3% | 9.5% (inactive)
31 | N#CC1=C(N)N(c2ccccc2)C(=O)C1 | 0% | -10.5% (inactive)
32 | CC(C)(C)Cc1nc2ccccc2[nH]1 | 18% | 20.5% (inactive)
33 | CCOc1ccc(/C=N/N2C(=O)NC(C)(CC)C2=O)c(O)c1 (stereo not given) | -4.5% | 0.5% (inactive)
34 | CC(=O)NS(=O)(=O)c1ccc(N)cc1 | 9.5% | -0.5% (inactive)
35 | Cc1c(CN2CC=C(c3ccccc3)CC2)c(=O)n(-c2ccccc2)n1C | -2.5% | 9% (inactive)
36 | COC(=O)C1=NC=CN2CCS(=O)(=O)N=C12 | 9.5% | 7% (inactive)
37 | CN(C)C(=O)CN1C(=O)c2ccccc2S1(=O)=O | -3% | 2% (inactive)
38 | O=C(N/N=C/c1sc(N2CCCCC2)nc1-c1cccs1)c1ccccc1 | -8.5% | 17% (inactive)
39 | COc1ccc(NC(=O)COC(=O)C23CCC(=O)N2c2ccccc2S3)cc1 (stereo not given) | 5% | -0.5% (inactive)
40 | CNC(=O)c1sc(CN2C(=O)c3ccccc3S2(=O)=O)nc1C | -7% | 91% (active)

Row | SMILES | inhibition [1] | inhibition [2]
41 | Nn1cc(-c2ccccc2)[nH]c1=S | 52% | 104% (inactive)
42 | Cc1ccc(NC(=O)Nc2ccc(N(C)C)cc2)cc1 | 3.5% | 98.5% (active)
43 | COc1ccc(N2CCN(C(=S)Cc3ccccc3)CC2)cc1 | 5% | 8.5% (inactive)
44 | COc1ccc(OCC(=O)N2CC(C)CC(C)C2)cc1 (stereo not given) | -8% | 7% (inactive)
45 | CCCn1c(C)cc(/C=C(\C#N)C(=O)Oc2c(C)ccc(C)c2C)c1C | 2.5% | 17.5% (inactive)
46 | O=C1c2ccccc2C(=O)N1/N=C/c1ccc(-c2ccccc2Br)o1 | 2.5% | 4.5% (inactive)
47 | c1ccc(CNC2=NCCCCC2)nc1 | -13% | -8.5% (inactive)
48 | COc1ccc2nc(NC(=O)c3ccco3)sc2c1 | 14.5% | 19% (inactive)
49 | CC(C)NC(=S)NNc1ccccc1C(F)(F)F | -31% | 14% (inactive)
50 | CC(Sc1nnnn1-c1ccc(O)cc1)C(=O)c1ccccc1 (stereo not given) | 2.5% | 8.5% (inactive)
51 | COc1cc(C(=O)CSc2cccc[n+]2[O-])cc(OC)c1OC | 6.5% | 87% (active)
52 | Cc1cc(C)nc(SC2=C(N3CCC(C)CC3)C(=O)N(Cc3ccccc3)C2=O)n1 | 4.5% | 14% (inactive)
53 | O=c1[nH]nc(-c2ccco2)o1 | -7% | 96% (active)
54 | Cc1cc(C)n(-c2ccc(C(=O)OCC(=O)NCC3CCCO3)cc2)n1 (stereo not given) | 9% | 8% (inactive)
55 | CCn1c(Cn2cc(S(=O)(=O)N3CCCC3)ccc2=O)nc2cc(S(=O)(=O)N(C)C)ccc21 | 1% | 8.5% (inactive)
56 | O=C(CSc1nc2ccccc2c(=O)n1C1CCCC1)Nc1ccc2c(c1)OCCO2 | 6% | 28% (inactive)
57 | N#Cc1ccccc1NC(=O)CN1CCNC(=O)C1 | 5% | 6% (inactive)
58 | Cc1cc(C(=O)CSc2ccccn2)c(C)n1Cc1cccs1 | 12% | 16% (inactive)
59 | COC(=O)C(C)Sc1ncnc2sc(C)c(C)c12 (stereo not given) | 7% | 13% (inactive)
60 | Cc1csc(=Nc2ccccc2F)n1/N=C/c1ccncc1 | -3% | 89% (active)
